Bioassay records deposited in PubChem BioAssay by University of Kansas High Throughput Screening Laboratory.
Pf apPOL block: Pf-apPOL DNA polymerase inhibition | Recombinant Pf-apPOL, molecular beacon fluorescence, 1.5 h | AID 1794808 | 0.25% of 210,000 active | inhibition, % at 10 µM
mHTT CaM bind: disrupts binding of mutant huntingtin to calmodulin | P42858 | AlphaScreen His-mHTT/GST-CaM binding, luminescence | inhibition, % at 15 µM | 3.6% of 190,000 active;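 further: 0% = both proteins with DMSO and 100% = one protein alone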
The depositor's hits bear a star; x = no result given; + = active, no number; ! = a repeat was not active. Hits are enriched below; roughly 3.6% of the tested compounds scored in any of these assays. No stated cut-off is given here; in the data, active means inhibition above about 50%; inactive means the rest.

SMILES	Pf apPOL block	mHTT CaM bind
Cc1ccc(CN2C(=O)NC3(CCN(C(=O)c4cc(F)ccc4Cl)CC3)C2=O)cc1	-1	15
Cc1oc(C2CCN(C(=O)c3ccc(C(C)(C)C)cc3)CC2)nc1C(=O)N1CCCCC1	-7	31
O=C1C(=O)N(Cc2ccccc2Cl)c2ccc(Br)cc21	-2	86*
CCOCCCNC(=O)CC1CCN(C(=O)c2ccccc2Cl)CC1	-7	-16
O=C(Nc1cc(NC(=O)c2ccccc2)cc(-c2nc3ccccc3o2)c1)c1ccccc1	4	-1
O=C(NCCOc1ccc2nnc(-c3ccc(F)cc3)n2n1)c1cc(-c2ccco2)[nH]n1	64*	-6
CC(C)CC(=O)N1CCc2c(c(C(=O)NCc3ccc(Cl)cc3)nn2C)C1	3	66*
CCCC(=O)N1CCCC1c1nc2cc(-c3ccccc3F)ccc2o1 (stereo not drawn)	-1	13
Cc1cc(C)cc(-n2c(CN3CCN(C(=O)NC(C)(C)C)CC3)nc3cccnc32)c1	-1	-6
O=C(c1ccco1)N1CCCC2(CC(c3cccc(Cl)c3)=CO2)C1 (stereo not drawn)	-4	90*
Cn1c(=O)c(-c2[nH][nH]c(=O)c2C=C2C(=O)Nc3ncccc3C2=O)c(O)c2ccccc21	x	4
CC1CCc2c(cnc3c(C(=O)NCc4ccccc4)cnn23)C1 (stereo not drawn)	-2	-6
O=C1C(=Cc2cc3ccccc3o2)Oc2cc(O)ccc21	-9	8
COc1c(C(=O)NC2CCCC2)sc2ccc(F)cc12	2	-21
Cc1ccc2c(c1)C1C=CCC1C(c1ccccc1Br)N2 (stereo not drawn)	-8	77*
Cc1cccc(N2C(=O)NC(=O)/C(=C\c3cn(CC(=O)N4CCCC4)c4ccccc34)C2=O)c1C	-6	5
Oc1cccc(C2c3cccn3CCCN2Cc2cc(Cl)ccc2O)c1 (stereo not drawn)	-2	100*
Nc1nc(Sc2c(Cl)cccc2[N+](=O)[O-])n[nH]1	-7	x
O=C(c1cccs1)N1CCc2[nH]nc(-c3ccccc3)c2C1	4	15
COc1ccc(-c2csc(NC(=O)c3ccc(Br)s3)n2)cc1OC	64*!	69*!
COc1ccc(C2CC(c3ccc(F)cc3)=NN2C(=O)CN2CCOCC2)cc1 (stereo not drawn)	-4	64*
COc1ccc(/C=C/c2nc3ccccc3[nH]2)cc1	4	-5
c1ccc(Nc2nc(-c3ccccn3)cs2)nc1	0	100*
COC(=O)CNC(=O)N1CC2CCCN2c2ccccc21 (stereo not drawn)	0	8
CCOc1ccc(/C=C2/NC(=O)NC2=O)cc1OC	-5	-1
SMILES	Pf apPOL block	mHTT CaM bind
O=[N+]([O-])c1cc(Cl)ccc1Sc1ccccc1	7	x
COCCN=C1Nc2ccccc2NC12CCCN(C(=O)c1cc(F)ccc1F)C2 (stereo not drawn)	-4	18
CC1(C)CC(=O)C2=C(C1)OC(N)=C(C#N)C2c1ccc(-c2ccccc2)cc1 (stereo not drawn)	1	-8
Cn1nc(C(=O)NCc2ccccc2)c2c1CCN(C(=O)c1cccc(Cl)c1)C2	-11	81*
CC(C)(C)n1nc2c(c1NC(=O)c1ccc([N+](=O)[O-])cc1)CSC2	4	66*
Fc1ccc(NCc2ccc3c(c2)OCO3)cc1F	2	-3
Cc1ccc(-c2ccc(/C=C3\C(=O)NN(c4ccc(F)cc4)C3=O)o2)c([N+](=O)[O-])c1C	6	40
COc1ccc(-c2ccc(OC)c([C@H]3[C@@H]4C=CCC[C@@]4(C)C(=O)N3Cc3ccccc3)c2)cc1	-4	38
O=C(CCC1CCCC1)N1CCCC(c2nc(-c3ccncc3)n[nH]2)C1 (stereo not drawn)	-4	3
CCOc1ccccc1C1C(C#N)=C(C)NC2=C1C(=O)CC(c1ccc(Cl)cc1)C2 (stereo not drawn)	1	52*
CCOCCCNC(=O)c1cnn2c(C)c(Cc3ccc(Cl)cc3)c(C)nc12	-18	65*
C#CCOCC1CCCN(S(=O)(=O)c2cc(F)ccc2OC)C1 (stereo not drawn)	-1	4
Cc1sc2cc(C(=O)N3CCOCC3)[nH]c2c1CN1CCCC1	-3	24
Cc1cccc(C(=O)Nc2c3c(nn2-c2ccc([N+](=O)[O-])cc2)CSC3)c1	-6	19
COc1ccc(CNC(=O)Cn2cc(-c3ccc(F)cc3)oc2=O)cc1	-2	-4
CCOc1ccc(NCC(O)Cn2c(C)c(C)c3ccccc32)cc1 (stereo not drawn)	-2	84*
CCOC(CNC(=O)c1ccc(CNC(=O)c2ccc(Br)cc2)cc1)OCC	-3	0
N#CC1=C(N)Oc2n[nH]c(-c3ccc(Cl)cc3)c2C1c1ccc(F)cc1 (stereo not drawn)	0	17
O=C(NCCCNCCCNC(=O)c1ccc(/C=N/O)nc1)c1ccc(/C=N/O)nc1	-3	+
CC1CC(C)CN(S(=O)(=O)N2CCC(C(=O)NC3CCCCCCC3)CC2)C1 (stereo not drawn)	-10	-6
COc1ccccc1C1=NN(C(=O)CN2CCCC2)C(c2ccc(C)cc2)C1 (stereo not drawn)	-5	43
O=C(CCCSc1ccc(NC(=O)c2ccc(F)cc2)nn1)NCc1cccs1	-9	-13
O=[N+]([O-])c1cccc(Nc2nc(-c3ccccn3)cs2)c1	-3	48
CCOc1ccc2sc(C=NCc3ccc(OC)cc3)c(O)c2c1	0	55*
O=C(Oc1ccc2c(c1)OC(=Cc1ccco1)C2=O)c1ccco1	5	24
SMILES	Pf apPOL block	mHTT CaM bind
O=C(NC(c1ccc([N+](=O)[O-])cc1)c1cc(Cl)c2cccnc2c1O)c1cccnc1 (stereo not drawn)	-9	53*
COc1ccc(NC(=O)CN2C(=O)C(c3ccccc3)=NC23CCC(C)CC3)cc1Cl (stereo not drawn)	-7	15
COc1ccccc1C1CC(c2ccc(Br)cc2)=NN1C(=O)c1ccncc1 (stereo not drawn)	-5	18
Cc1sc2c(=O)n(C3CC3)cnc2c1C(=O)Nc1ccccc1Cl	-2	-6
COc1ccc(N(C)c2nnc(-c3ccc(NC(=O)C4CC4)cc3)s2)cc1	-10	-4
CCC(=O)NCc1csc(C2CCCN(C(=O)c3ccc(F)cc3F)C2)n1 (stereo not drawn)	-4	-12
Cn1c(=O)c2c(-c3ccccc3)n(Cc3ccccc3)cc2n(C)c1=O	-9	18
O=C1C=CC(=NS(=O)(=O)c2ccc(F)cc2)C=C1	-9	50*
COc1nn(C)cc1C(=O)Nc1nnc(C2CC(=O)N(c3ccccc3)C2)o1 (stereo not drawn)	-2	54*
CNC(=O)N1CCCC(c2ccnc(-c3ccccc3)n2)C1 (stereo not drawn)	-4	-3
CCn1ccc2oc(C)c(C(=O)N3CCC(Cc4ccccc4)CC3)c2c1=O	1	93*
CC(C)Oc1ccc(C(=O)Nc2c3c(nn2C(C)(C)C)CSC3)cc1	83*	28
O=C(c1ccccc1)N1CCCC2(C1)Nc1ccccc1NC2=NC1CCCC1 (stereo not drawn)	2	32
C=CCn1c(C(=O)NC2CC2)cc2sc(Br)cc21	-5	-1
CN(CCC#N)C(C(=O)NC1CCCC1)c1cc2c(cc1[N+](=O)[O-])OCO2 (stereo not drawn)	-5	-2
